Laboratory results: PubChem BioAssay (EPA / NIEHS)
The source made the active and inactive calls. The calls were made as follows: active = hit-call score of the fitted dose curve at least 0.9, where 1 is the maximum; inactive = score below 0.9.

What was measured:
Details in all cases: mRNA level, 48 h; actives raise or lower the signal
[1] = read-out: ABC Transporter (ABCC2), ABCC2 (gene 1244); experiment: LTEA_HepaRG_ABCC2: Life Technologies and Expression Analysis (LTEA) Assay for ABC Transporter (ABCC2) using HepaRG (AID 2283464)
Procedure, shortened: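 HepaRG cells were plated 48 h, switched to serum-free induction medium, then exposed in duplicate for 48 h to 8 concentrations (top 100 uM, half-log steps, 0.5% DMSO). ABCC2 mRNA was measured by qRT-PCR normalized to ACTB/GAPDH/POLR2A; bidirectional fitting versus DMSO.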

[2] = read-out: Broad substrate specificity ATP-binding cassette transporter ABCG2 (Homo sapiens) (UniProt Q9UNQ0); experiment: LTEA_HepaRG_ABCG2: Life Technologies and Expression Analysis (LTEA) Assay for ABC Transporter (ABCG2) using HepaRG (AID 2283465)
Procedure, shortened: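 Read-out is ABCG2 mRNA induction or loss quantified by qRT-PCR after 48 h chemical treatment of human HepaRG cells, normalized to three housekeeping genes. Concentrations reached 100 uM top in half-log steps; fitting was bidirectional against 0.5% DMSO.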

[3] = read-out: ATP-citrate lyase (ACLY), ACLY (gene 47); experiment: LTEA_HepaRG_ACLY: Life Technologies and Expression Analysis (LTEA) Assay for ATP-citrate lyase (ACLY) using HepaRG (AID 2283466)
Procedure, shortened: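 HepaRG, 48 h exposure, 8-pt half-log dilutions (top 100 uM), 0.5% DMSO. Readout: ACLY mRNA, TaqMan qRT-PCR, housekeeping-normalized (ACTB/GAPDH/POLR2A). Bidirectional curve fit vs DMSO.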

[4] = read-out: Peroxisomal acyl-coenzyme A oxidase 1 (ACOX1) gene, ACOX1 (gene 51); experiment: LTEA_HepaRG_ACOX1: Life Technologies and Expression Analysis (LTEA) Assay for Peroxisomal acyl-coenzyme A oxidase 1 (ACOX1) gene using HepaRG (AID 2283467)
Procedure, shortened: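 Measured by qRT-PCR against three housekeeping genes: ACOX1 transcript change in human HepaRG cells after 48 h dosing. Concentrations ran up to 100 uM in half-log steps. Curves were fitted bidirectionally relative to 0.5% DMSO.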

[5] = read-out: Bcl-2 (BAD) gene, BAD (gene 572); experiment: LTEA_HepaRG_BAD: Life Technologies and Expression Analysis (LTEA) Assay for Bcl-2 (BAD) gene using HepaRG (AID 2283469)
Procedure, shortened: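 BAD transcript change, measured by qRT-PCR against three housekeeping genes and fitted in both directions relative to 0.5% DMSO, after 48 h chemical treatment of human HepaRG liver cells at concentrations up to 100 uM.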

[6] = read-out: Bcl-2 (BAX) gene, BAX (gene 581); experiment: LTEA_HepaRG_BAX: Life Technologies and Expression Analysis (LTEA) Assay for Bcl-2 (BAX) gene using HepaRG (AID 2283470)
Procedure, shortened: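 Differentiated human HepaRG cells, plated 48 h then switched to serum-free induction medium, were exposed 48 h to 8 half-log concentrations up to 100 uM in 0.5% DMSO; BAX mRNA measured by qRT-PCR, normalized to ACTB, GAPDH, POLR2A.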

[7] = read-out: adenosine kinase (ADK) gene, ADK (gene 132); experiment: LTEA_HepaRG_ADK: Life Technologies and Expression Analysis (LTEA) Assay for adenosine kinase (ADK) gene using HepaRG (AID 2283471)
Procedure, shortened: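 Read-out is ADK transcript level measured by qRT-PCR and normalised to three housekeeping genes. Cells are human HepaRG, dosed for 48 h at up to 100 uM in 0.5% DMSO. Gain or loss of signal is fitted against DMSO controls.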

[8] = read-out: Alpha-fetoprotein (AFP) gene, AFP (gene 174); experiment: LTEA_HepaRG_AFP: Life Technologies and Expression Analysis (LTEA) Assay for Alpha-fetoprotein (AFP) gene using HepaRG (AID 2283472)
Procedure, shortened: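 Human HepaRG cells plated 48 h, then switched to serum-free induction medium and exposed in duplicate for 48 h to 8-point half-log series from 100 uM in 0.5% DMSO. AFP mRNA by qRT-PCR, normalized to ACTB, GAPDH, POLR2A; bidirectional fit versus DMSO.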

BCL2L11 (gene 10018) = experiment: LTEA_HepaRG_BCL2L11: Life Technologies and Expression Analysis (LTEA) Assay for Bcl-2 (BCL2L11) gene using HepaRG (AID 2283473)
Procedure, shortened: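 Differentiated human HepaRG cells in serum-free induction medium were exposed in duplicate for 48 h to eight concentrations (top 100 uM, half-log steps, 0.5% DMSO). BCL2L11 mRNA was quantified by TaqMan qRT-PCR, normalized to ACTB/GAPDH/POLR2A, bidirectional fit versus DMSO.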

[9] = read-out: Apolipoprotein A-V (APOA5) gene, APOA5 (gene 116519); experiment: LTEA_HepaRG_APOA5: Life Technologies and Expression Analysis (LTEA) Assay for Apolipoprotein A-V (APOA5) gene using HepaRG (AID 2283474)
Procedure, shortened: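 Differentiated human HepaRG cells were exposed in duplicate for 48 h to eight half-log concentrations from 100 uM in 0.5% DMSO. APOA5 mRNA was quantified by TaqMan qRT-PCR, normalized to ACTB, GAPDH and POLR2A, and fitted bidirectionally against DMSO.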

[10] = read-out: Apoptosis regulator Bcl-2 (Homo sapiens) (UniProt P10415); experiment: LTEA_HepaRG_BCL2: Life Technologies and Expression Analysis (LTEA) Assay for Bcl-2 gene using HepaRG (AID 2283475)
Procedure, shortened: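 Differentiated HepaRG cells in serum-free induction medium were exposed for 48 h to eight half-log concentrations up to 100 uM in 0.5% DMSO, in duplicate. BCL2 mRNA was quantified by TaqMan qRT-PCR normalised to ACTB, GAPDH and POLR2A, with bidirectional fitting versus DMSO.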

[11] = read-out: Bcl-2 (BID) gene, BID (gene 637); experiment: LTEA_HepaRG_BID: Life Technologies and Expression Analysis (LTEA) Assay for Bcl-2 (BID) gene using HepaRG (AID 2283476)
Procedure, shortened: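 Differentiated HepaRG cells in serum-free induction medium were exposed in duplicate for 48 h to eight half-log concentrations up to 100 uM in 0.5% DMSO. BID mRNA was quantified by qRT-PCR, normalized to ACTB, GAPDH and POLR2A.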

Caspase-3 (Homo sapiens) = Caspase-3 (Homo sapiens) (UniProt P42574); experiment: LTEA_HepaRG_CASP3: Life Technologies and Expression Analysis (LTEA) Assay for cysteine-aspartic acid protease (CASP3) using HepaRG (AID 2283477)
Procedure, shortened: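 Differentiated human HepaRG cells in serum-free induction medium were exposed 48 h to 8-point half-log concentrations from 100 uM (0.5% DMSO vehicle). CASP3 mRNA was measured by qRT-PCR, normalised to ACTB, GAPDH and POLR2A, with bidirectional fitting against DMSO.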

[12] = read-out: Cytochrome P450 (CYP24A1), CYP24A1 (gene 1591); experiment: LTEA_HepaRG_CYP24A1: Life Technologies and Expression Analysis (LTEA) Assay for Cytochrome P450 (CYP24A1) using HepaRG (AID 2283478)
Procedure, shortened: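 Differentiated HepaRG cells, pre-cultured 48 h, were exposed in duplicate for 48 h in serum-free induction medium to 8 half-log concentrations (top 100 uM, 0.5% DMSO). CYP24A1 mRNA was quantified by TaqMan qRT-PCR, normalized to ACTB/GAPDH/POLR2A, fitted bidirectionally versus DMSO.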

[13] = read-out: cysteine-aspartic acid protease (CASP8), CASP8 (gene 841); experiment: LTEA_HepaRG_CASP8: Life Technologies and Expression Analysis (LTEA) Assay for cysteine-aspartic acid protease (CASP8) using HepaRG (AID 2283480)
Procedure, shortened: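 HepaRG, 48 h exposure, duplicate wells; 8 conc, half-log from 100 uM, 0.5% DMSO. Serum-free induction medium. CASP8 mRNA by TaqMan qRT-PCR, norm. ACTB/GAPDH/POLR2A; gain/loss fitted vs DMSO.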

[14] = read-out: Cytochrome P450 (CYP2B6), CYP2B6 (gene 1555); experiment: LTEA_HepaRG_CYP2B6: Life Technologies and Expression Analysis (LTEA) Assay for Cytochrome P450 (CYP2B6) using HepaRG (AID 2283481)
Procedure, shortened: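 Differentiated HepaRG cells, serum-free induction medium, exposed 48 h in duplicate to 8-point half-log concentrations from 100 uM in 0.5% DMSO. CYP2B6 mRNA by qRT-PCR, normalized to ACTB, GAPDH, POLR2A; bidirectional fit versus DMSO.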

[15] = read-out: Cytochrome P450 2C19 (Homo sapiens) (UniProt P33261); experiment: LTEA_HepaRG_CYP2C19: Life Technologies and Expression Analysis (LTEA) Assay for CYP2C19 using HepaRG (AID 2283482)
Procedure, shortened: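 Differentiated human HepaRG cells were exposed for 48 h in serum-free induction medium to 8 concentrations (top 100 uM, half-log steps, 0.5% DMSO). CYP2C19 mRNA was measured by qRT-PCR, normalized to ACTB/GAPDH/POLR2A, and fitted bidirectionally against DMSO.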

CYP2C8 (gene 1558) = experiment: LTEA_HepaRG_CYP2C8: Life Technologies and Expression Analysis (LTEA) Assay for CYP2C8 using HepaRG (AID 2283483)
Procedure, shortened: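 CYP2C8 mRNA induction or loss, by qRT-PCR normalized to ACTB/GAPDH/POLR2A, is read in HepaRG cells after 48 h treatment. Concentrations run from 100 uM down in half-log dilutions, with 0.5% DMSO as vehicle and baseline.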

[16] = read-out: Alkaline Phosphatase, Placental (ALPP) gene, ALPP (gene 250); experiment: LTEA_HepaRG_ALPP: Life Technologies and Expression Analysis (LTEA) Assay for Alkaline Phosphatase, Placental (ALPP) gene using HepaRG (AID 2283468)
Procedure, shortened: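 Differentiated human HepaRG cells were plated and cultured 48 h, then exposed in duplicate for 48 h in serum-free induction medium to eight half-log concentrations from 100 uM in 0.5% DMSO. ALPP mRNA was measured by TaqMan qRT-PCR, normalized to ACTB, GAPDH, POLR2A.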

[17] = read-out: Cytochrome P450 (CYP1A2), CYP1A2 (gene 1544); experiment: LTEA_HepaRG_CYP1A2: Life Technologies and Expression Analysis (LTEA) Assay for Cytochrome P450 (CYP1A2) using HepaRG (AID 2283479)
Procedure, shortened: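 Differentiated human HepaRG cells in serum-free induction medium were exposed in duplicate for 48 h to 8-point half-log concentrations up to 100 uM in 0.5% DMSO. CYP1A2 mRNA measured by qRT-PCR, normalized to ACTB, GAPDH, POLR2A; bidirectional fit vs DMSO.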

Measured: AC50

Chain of Apoptosis regulator Bcl-2 (Homo sapiens) (P10415 whole entry, looked up): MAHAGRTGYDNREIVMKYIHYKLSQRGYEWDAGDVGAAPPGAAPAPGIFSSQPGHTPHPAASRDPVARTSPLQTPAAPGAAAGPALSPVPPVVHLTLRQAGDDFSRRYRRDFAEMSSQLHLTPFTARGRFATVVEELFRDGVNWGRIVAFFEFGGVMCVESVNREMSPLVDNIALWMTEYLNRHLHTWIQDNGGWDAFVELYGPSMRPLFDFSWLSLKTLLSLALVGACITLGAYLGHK
Chain of Broad substrate specificity ATP-binding cassette transporter ABCG2 (Homo sapiens) (Q9UNQ0 whole entry, looked up): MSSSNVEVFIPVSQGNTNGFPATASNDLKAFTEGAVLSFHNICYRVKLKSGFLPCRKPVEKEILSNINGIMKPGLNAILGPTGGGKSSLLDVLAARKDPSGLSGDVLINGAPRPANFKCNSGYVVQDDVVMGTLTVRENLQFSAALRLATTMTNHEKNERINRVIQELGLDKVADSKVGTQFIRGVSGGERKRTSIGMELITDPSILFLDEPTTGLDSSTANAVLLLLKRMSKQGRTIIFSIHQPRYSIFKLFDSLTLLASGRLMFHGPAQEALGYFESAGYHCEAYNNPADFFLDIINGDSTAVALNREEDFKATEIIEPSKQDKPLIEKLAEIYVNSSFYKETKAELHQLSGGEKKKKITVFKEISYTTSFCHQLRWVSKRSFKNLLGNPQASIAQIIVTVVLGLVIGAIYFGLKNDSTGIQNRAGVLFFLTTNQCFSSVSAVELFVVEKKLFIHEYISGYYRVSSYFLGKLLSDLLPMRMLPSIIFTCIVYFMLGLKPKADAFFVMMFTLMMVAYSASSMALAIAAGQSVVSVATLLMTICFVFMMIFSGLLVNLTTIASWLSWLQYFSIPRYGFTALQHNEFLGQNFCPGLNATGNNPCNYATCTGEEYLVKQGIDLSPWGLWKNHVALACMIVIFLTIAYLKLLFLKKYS
Chain of Caspase-3 (Homo sapiens) (P42574 whole entry, looked up): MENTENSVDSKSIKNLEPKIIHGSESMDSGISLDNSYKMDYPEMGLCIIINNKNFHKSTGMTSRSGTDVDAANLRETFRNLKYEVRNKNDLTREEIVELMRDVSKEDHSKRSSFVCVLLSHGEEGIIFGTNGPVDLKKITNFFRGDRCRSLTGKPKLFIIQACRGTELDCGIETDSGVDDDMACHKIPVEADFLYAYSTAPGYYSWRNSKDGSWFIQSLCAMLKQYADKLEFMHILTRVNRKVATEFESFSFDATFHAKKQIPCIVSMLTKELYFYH
Chain of Cytochrome P450 2C19 (Homo sapiens) (P33261 whole entry, looked up): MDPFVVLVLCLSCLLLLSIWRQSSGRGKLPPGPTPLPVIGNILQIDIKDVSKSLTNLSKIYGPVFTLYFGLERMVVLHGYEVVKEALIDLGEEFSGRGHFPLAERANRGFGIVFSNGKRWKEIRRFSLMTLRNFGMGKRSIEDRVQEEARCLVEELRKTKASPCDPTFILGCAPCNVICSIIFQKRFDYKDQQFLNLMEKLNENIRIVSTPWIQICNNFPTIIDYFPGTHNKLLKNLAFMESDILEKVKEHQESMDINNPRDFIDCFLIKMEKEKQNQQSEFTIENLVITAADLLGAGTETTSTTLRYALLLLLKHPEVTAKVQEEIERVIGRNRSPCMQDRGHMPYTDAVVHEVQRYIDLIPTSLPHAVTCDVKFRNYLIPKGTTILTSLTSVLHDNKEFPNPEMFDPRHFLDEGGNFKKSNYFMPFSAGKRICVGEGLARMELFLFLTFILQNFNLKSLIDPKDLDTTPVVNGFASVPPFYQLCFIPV

Cc1ccc2oc(CN(Cc3ccccc3)C(=O)Nc3c(F)cc(F)cc3F)c(-c3ccc(Cl)cc3)c2c1
inactive: [3] | [4] | [5] | [6] | [7] | BCL2L11 (gene 10018) | [11] | Caspase-3 (Homo sapiens) | [12] | [13] | [15] | CYP2C8 (gene 1558)
active: [1] 13.7 µM | [2] 17.6 µM | [8] 32 µM | [9] 44.2 µM | [10] 44.2 µM | [14] 77 µM

CC[C@H](NC(=O)c1cc(F)ccc1NS(=O)(=O)c1cccc2cccnc12)c1ccccc1
inactive: [2] | [3] | [5] | [7] | BCL2L11 (gene 10018) | [10] | [11] | Caspase-3 (Homo sapiens) | [12] | [13] | CYP2C8 (gene 1558)
active: [1] 11.7 µM | [4] 71.3 µM | [6] 9.47 µM | [8] 32.1 µM | [9] 60.5 µM | [14] 88.2 µM | [15] 972 nM

O=C1O[C@H]([C@@H](O)CO)C(O)=C1O
inactive: [1] | [2] | [3] | [4] | [16] | [5] | [6] | [7] | [8] | BCL2L11 (gene 10018) | [9] | [10] | Caspase-3 (Homo sapiens) | [12] | [17] | [13] | [14] | [15] | CYP2C8 (gene 1558)

CCCCCCCCCCCCO
inactive: [1] | [2] | [3] | [4] | [5] | [6] | [7] | [8] | BCL2L11 (gene 10018) | [9] | [10] | [11] | Caspase-3 (Homo sapiens) | [12] | [13] | [14] | [15] | CYP2C8 (gene 1558)

CCOC(=O)O[C@H](C)OC(=O)c1ccc2c(c1)cc(C(=O)NC1CCN(C(C)C)CC1)n2Cc1cc(-c2ccc(Cl)s2)on1
active: [16] 16.9 µM | [17] 69.7 µM
inactive: [2] | [3] | [4] | [5] | [6] | [7] | [8] | BCL2L11 (gene 10018) | [9] | [10] | [11] | Caspase-3 (Homo sapiens) | [12] | [13] | [14] | [15] | CYP2C8 (gene 1558)
